Laboratory results from PubChem BioAssay (NCATS).
“And” between values parts separate entries of the source, which are not always exact repeats. Equal values may be shown once. Inconclusive results are not listed. Values without a mark were called inactive. The source made the active and inactive calls. Calls follow the shape of the dose curve; as a rule, active = well fitted curve in the direction sought with a large enough effect; inconclusive = small, poorly fitted or top-dose-only effect, or another doubt; inactive = no such curve, though single readings can be large; an effect the other way counts as inactive or inconclusive.

Experiment: Quantitative highthroughput screen to assess conditional lethalithy of SEM cells grown in RPMI1640 with dialyzed fetal bovine serum (RPMI+ds) (AID 1963884); also: nearly all actives have a fitted effect of over 35% in size;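 as to viability: 100% = DMSO control wells and 0% = empty wells without cells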
Conditions: SEM B-ALL cells, RPMI+dialyzed FBS, CellTiter-Glo viability, 48 h; series mostly up to 45.8 µM
Method in brief: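 Each medium arm—HPLM with 10% dialyzed FBS, or RPMI1640 with 5 mM glucose and 10% untreated or dialyzed FBS—was screened against an 11-point, 3-fold compound titration for 48 h at 37 °C, with CellTiter-Glo luminescence as endpoint.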
Potency is read from the fitted curve at half-maximal effect.

| Structure (SMILES) | Potency |
| --- | --- |
| S=C(NCc1ccc2c(c1)OCO2)N1CCN(c2ncnc3c2oc2ccccc23)CC1 | 27 µM (active) |
| c1ccc(CNc2nc(NCc3ccccc3)c3ccccc3n2)cc1 | inactive |
| NS(=O)(=O)c1ccc(Nc2nc(OCC3CCCCC3)c3[nH]cnc3n2)cc1 | 0.469 µM (active) |
| Cn1cnc2c1c(=O)[nH]c(=O)n2C | 23.5 µM (active) |
| O=C(CN1C(=O)C2(CCCC2)NC[C@H]1c1cc(F)cc(F)c1)Nc1ccc2c(c1)C[C@@]1(C2)C(=O)Nc2ncccc21 | inactive |
| Cc1cccc(Nc2nc(N[C@@H]3CCCC[C@H]3N)ncc2C(N)=O)c1 | 2.35 µM (active) |
| COc1cc2c(Nc3ccc(NC(=O)c4ccccc4)cc3)ncnc2cc1OCCCN1CCOCC1 | 2.96 µM (active) |
| COc1cc2ncnc(Nc3cccc(Cl)c3)c2cc1OC | 0.372 µM (active) |
| COc1ccc(-c2cc3c(C)nc(N)nc3n(C3CCC(OCCO)CC3)c2=O)cn1 (stereo not given) | 1.87 µM (active) |

Experiment: Cellular viability qHTS for adrenocortical cancer (ACC) cell line SW-13 (AID 1963989); also: nearly all actives have a fitted effect of over 65% in size;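 as to activity (max response): cells grown in serum-free medium with ITS supplement; % is scaled to controls: 0 for no effect and ±100 for the full control effect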
Conditions: SW-13 ACC cells viability, CellTiter-Glo, 48 h; activity (max response): stronger effect = lower value
Method in brief: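 Compound titrations (up to 46 uM final, in DMSO) were applied to SW-13 cells for 48 h at 37C/5% CO2. Reading used CellTiter-Glo after 20 min at room temperature; fitted curves yielded IC50 and efficacy.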

| Structure (SMILES) | Potency | activity (max response) |
| --- | --- | --- |
| OCCNC1CCCc2c1[nH]c1ccc(-c3ccccc3)cc21 (stereo not given) | 15.8 µM (active) |  |
| Cc1ccc(C(=O)Nc2ccc(CN3CCN(C)CC3)c(C(F)(F)F)c2)cc1C#Cc1cnc2cccnn12 | 3.16 µM (active) |  |
| CNC(=O)c1c(-c2ccc(F)cc2)oc2cc(N(CCO)S(C)(=O)=O)c(C3CC3)cc12 |  | -0.986% |
| NC1(c2ccc(-c3nc4ccn5c(=O)[nH]nc5c4cc3-c3ccccc3)cc2)CCC1 | 20.6 µM (active) and 17.8 µM (active) |  |
| CN(C)CCOC(c1ccccc1)c1ccccc1 |  | 0.185% and 9.44% |
| COc1cc2nc(N3CCN(C(=O)c4ccco4)CC3)nc(N)c2cc1OC |  | -8.85% |
| CN1CCN(c2cc(C(=O)Nc3ccc4c(c3)-c3c(c(C(N)=O)nn3-c3ccc(F)cc3)CC4)c(Cl)cn2)CC1 |  | -15.3% |
| Cn1c(=O)c2c(ncn2CC(O)CO)n(C)c1=O (stereo not given) |  | 9.53% and 9.36% |
| Cc1nc(N)sc1-c1ccnc(Nc2ccc(N3CCOCC3)cc2)n1 |  | 4.45% |
| N#CCNC(=O)c1ccc(-c2ccnc(Nc3ccc(N4CCOCC4)cc3)n2)cc1 | 25.1 µM (active) |  |
| COc1cc(-c2nn(C3CCC(N4CCN(C(C)=O)CC4)CC3)c3ncnc(N)c23)ccc1NC(=O)c1cc2ccccc2n1C (stereo not given) |  | -14.1% |
| O=C(Nc1ccc(OC(F)(F)F)cc1)c1sccc1NCc1ccnc2ccccc12 |  | -29.8% |
| CC(Oc1ccc(O)cc1)(P(=O)(O)O)P(=O)(O)O |  | 1.35% |
| Cc1cn[nH]c1 |  | 12.7% and 11.3% |
| C[C@]12C=CC(=O)C=C1CC[C@@H]1[C@@H]2C(=O)C[C@@]2(C)[C@H]1CC[C@]2(O)C(=O)CO |  | -14.6% and 1.01% |
| c1cnc2cc3c(cc2n1)C1CNCC3C1 |  | 7.13% and 6.77% |
| CCCCCCCCCC(=O)N[C@@H](Cc1c[nH]c2ccccc12)C(=O)N[C@H](CC(N)=O)C(=O)N[C@@H](CC(=O)O)C(=O)N[C@@H]1C(=O)NCC(=O)N[C@@H](CCCN)C(=O)N[C@@H](CC(=O)O)C(=O)N[C@H](C)C(=O)N[C@@H](CC(=O)O)C(=O)NCC(=O)N[C@H](CO)C(=O)N[C@@H]([C@@H](C)CC(=O)O)C(=O)N[C@@H](CC(=O)c2ccccc2N)C(=O)O[C@@H]1C |  | 12.9% |
| NS(=O)(=O)c1ccc(Nc2nc(OCC3CCCCC3)c3[nH]cnc3n2)cc1 | 22.4 µM (active) |  |
| Cn1cnc2c1c(=O)[nH]c(=O)n2C |  | 4.02% and 2.06% |
| O=C(CN1C(=O)C2(CCCC2)NC[C@H]1c1cc(F)cc(F)c1)Nc1ccc2c(c1)C[C@@]1(C2)C(=O)Nc2ncccc21 |  | -4.31% |
| Cc1cccc(Nc2nc(N[C@@H]3CCCC[C@H]3N)ncc2C(N)=O)c1 | 25.1 µM (active) |  |
| OC(c1cc(C(F)(F)F)nc2c(C(F)(F)F)cccc12)C1CCCCN1 (stereo not given) | 22.4 µM (active) |  |
| CNC(=O)c1cc(Oc2ccc(NC(=O)Nc3ccc(Cl)c(C(F)(F)F)c3)cc2)ccn1 | 8.91 µM (active) and 11.6 µM (active) |  |
| CC(C)c1cc(C(=O)N2Cc3ccc(CN4CCN(C)CC4)cc3C2)c(O)cc1O | 0.398 µM (active) |  |
| COc1cc2ncnc(Nc3cccc(Cl)c3)c2cc1OC | 5.62 µM (active) |  |
| COc1ccc(-c2cc3c(C)nc(N)nc3n(C3CCC(OCCO)CC3)c2=O)cn1 (stereo not given) | 1.12 µM (active) |  |
